Source: PubChem (Broad Institute)
BL2 CD40 inh = CD40 pathway inhibition in BL2 cells; AID 1053188; BL2 NF-kB luciferase reporter, CD40L-induced, 4 h; actives 0.94% (n = 83,000); inhibition, % at 10 µM;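 active means mean inhibition of at least 50% with a set share of replicates also reaching that level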;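 further: 0% = neutral control wells and 100% = IKK inhibitor VII at 50 µM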
* = called active by the depositor; [ ] = another dose, or the depositor's remark. This excerpt belongs to a sample that is enriched for hits.

SMILES | BL2 CD40 inh
CC(C)NC(=O)N(C)C[C@H]1Oc2ccccc2C(=O)N(C)C[C@@H]1C | 4
CC(C)NC(=O)N(C)C[C@@H]1Oc2ccc(NS(C)(=O)=O)cc2C(=O)N(C)C[C@@H]1C | 5
C/C=C/c1ccc([C@H]2[C@@H](CNC(C)=O)N(C(=O)Cc3ccncc3)[C@H]2CO)cc1 | 0[25 µM]
N#Cc1c(NCCCO)nc(NCc2ccccc2)c2c1CCN(Cc1ccccc1)C2 | -1
CCCC(=O)Nc1ccc2c(c1)C(=O)N(C)[C@@H]1CC[C@H](CC(=O)NCc3cccc(F)c3)O[C@@H]1CO2 | 0[25 µM]
CC1(C)C(=O)N=C2c3ccccc3C(=O)C(=O)C21 (stereo unspecified) | 91*[25 µM]
C/C=C/c1ccc([C@H]2[C@@H](CO)N(S(C)(=O)=O)[C@H]2CN(CCC)C(C)=O)cc1 | 9[25 µM]
CC(=O)Cn1c(CN2CCCC2)nc2ccccc2c1=O | 0
N#Cc1cccc(-c2ccc([C@@H]3[C@H](CO)N4CCCCN(C(=O)Nc5cccc(F)c5)C[C@@H]34)cc2)c1 | 92*[25 µM]
C[C@H]1CN([C@@H](C)CO)C(=O)c2ccccc2-c2ccccc2CO[C@H]1CN(C)Cc1ccc(O)cc1 | -4
C[C@H]1CN(C)C(=O)c2ccccc2O[C@@H]1CN(C)C | -30
CC(=O)N1[C@@H]2CN(CC3CC3)C[C@H]1C2c1ccc(Br)cc1 (stereo partly specified) | 0
CC(C)NC(=O)N1[C@H](C#N)[C@@H](c2ccc(C#CC3CCCC3)cc2)[C@@H]1CO | -7
Cc1ccc(C(=O)CCC(=O)Nc2ccc(C)cn2)cc1 | 9
COc1ccc(CNC(=O)C[C@H]2CC[C@@H](NC(=O)CN(C)C)[C@H](CO)O2)cc1 | -9[25 µM]
CN1c2ccc(C3=CCCCC3)cc2[C@H]2[C@H](CCN2C(=O)Cc2ccccn2)[C@@H]1CO | -17[25 µM]
COc1ccccc1C#Cc1ccc2c(c1)[C@@H]1[C@@H](CCN1C(=O)CN1CCOCC1)[C@H](CO)N2 | -52[25 µM]
N#C[C@H]1[C@H](c2ccc(C#Cc3cccc(F)c3)cc2)[C@@H](CO)N1C(=O)C1CCCC1 | 42
COc1ccccc1NC(=O)N1C[C@H]2[C@@H](c3ccccc31)[C@H](CO)N2C(=O)C1CCCC1 | -7[25 µM]
CCCCNC(=O)C1(C)CCN1C(=O)c1ccc(C)c(F)c1 (stereo unspecified) | 3
COc1ccc2c3c(n(C)c2c1)[C@H](CO)N(CC1CC1)CC31CCN(S(=O)(=O)c2cccs2)CC1 | -3[25 µM]
C[C@@H]1CCCCO[C@@H](CN(C)Cc2ccc(Cl)c(Cl)c2)[C@H](C)CN([C@H](C)CO)C(=O)c2cc(NS(=O)(=O)c3cccs3)ccc2O1 | 58*[25 µM]
COCC(=O)N1[C@H](C#N)[C@H](c2ccc(C#Cc3ccccc3F)cc2)[C@H]1CO | 73*[25 µM]
CCCC(=O)NC1=C(Cl)C(=O)c2ccccc2C1=O | 107*
CO[C@@H]1CN(C)C(=O)c2cc(NC(=O)C3CCC3)ccc2OC[C@@H](C)N(Cc2nccs2)C[C@@H]1C | -13
SMILES | BL2 CD40 inh
CCSc1nc2ccc(C)cc2cc1C#N | -10
N#C[C@@H]1[C@H](c2ccc(C#Cc3ccccc3F)cc2)[C@H](CO)N1C(=O)C1CC1 | 35[25 µM]
O=C(N[C@@H]1CC[C@@H](CCNC(=O)C2CCCCC2)O[C@H]1CO)c1ccccn1 | 4
N#C[C@@H]1[C@@H](c2ccc(C#Cc3cccnc3)cc2)[C@@H](CO)N1C(=O)NC1CCCC1 | 5
O=C(c1ccccc1)N1CCN(C(=O)N2CCOCC2)CC1 | 8
CC(=NNc1ccc2ccccc2n1)c1ccccc1O | 96*
O=C(Nc1nc(-c2ccc3c(c2)OCCO3)cs1)c1ccco1 | -5
COCCNC(=O)c1cc2c(c(-c3cccc(-c4cccc(F)c4)c3)n1)[C@H](CCO)N([S@@](=O)C(C)(C)C)C2 | 8
O=C(Nc1ccccn1)c1ccc(C(=O)c2ccccc2)cc1 | -13
CC=Cc1cc2c(c(=O)o1)C(=O)C(O)C(C)O2 (stereo unspecified) | 41*
COc1ccc2c3c(n(C)c2c1)[C@H](CO)N(C)CC31CCN(C(=O)NC(C)C)CC1 | -1[25 µM]
CC(=O)Nc1cccc2c1O[C@H](CN(C)C(=O)NC(C)C)[C@@H](C)CN(C)C2=O | 3
CC(=O)N(c1ccccc1)C1CC(C)N(C(=O)c2ccccc2)c2ccccc21 (stereo unspecified) | 12
COc1ccc(NC(=O)N(C)C[C@@H]2Oc3ccc(NS(=O)(=O)c4ccc(F)cc4)cc3C(=O)N([C@@H](C)CO)C[C@H]2C)cc1 | -2
O=C(Cn1cnnn1)NCCc1ccc(Cl)cc1Cl | 8
CCCC(=O)Nc1cc(-c2nn(C)c(=O)c3ccccc23)ccc1N1CCCCC1 | 1
CN(C)CC(=O)Nc1ccc2c(c1)[C@@H]1C[C@@H](CC(=O)NCc3cccc(F)c3)O[C@@H](CO)[C@@H]1O2 | 0[25 µM]
CN1C[C@H]2[C@@H](c3ccccc31)[C@@H](CO)N2C(=O)Nc1ccccc1Cl | 9[25 µM]
CN(C)C(=O)c1cccc(-c2cccc(-c3nc(C(=O)NCc4ccccc4)cc4c3[C@H](CCO)N([S@@](=O)C(C)(C)C)C4)c2)c1 | 17
COc1cccc(-c2ccc3c(c2)[C@H]2[C@H](CCN2C(=O)C2CCC2)[C@@H](CO)N3)c1 | 23
COC(=O)C1=C(C(=O)OC)C(C(=O)OC)C(C(=O)OC)C(C(=O)OC)(C(=O)OC)C(C(=O)OC)=C1C(=O)OC (stereo unspecified) | 75*
O=C(NC1CCCC1)[C@H]1[C@H](CO)[C@H]2Cn3c(cccc3=O)[C@@H]1N2CC1CCCC1 | 0[25 µM]
Cc1ccc(-c2ccc(C3[C@@H]4CN(Cc5cccc(F)c5)C[C@H]3N4)cc2)cc1 (stereo partly specified) | 62*
COc1ccc2c3c([nH]c2c1)[C@@H](CO)N(C(=O)Nc1ccc(F)cc1)CC31CCN(S(=O)(=O)c2cn(C)cn2)CC1 | -5[25 µM]
O=C(Nc1ccccc1F)N1C[C@@H]2N[C@H](C1)C2c1ccc(/C=C/c2ccccc2)cc1 (stereo partly specified) | 53*
SMILES | BL2 CD40 inh
C/C=C/c1ccc([C@H]2[C@@H](CNC(C)C)N(C(=O)c3ccccc3)[C@H]2CO)cc1 | -9
NC(=O)CCN1CCCCC1 | -5
Cc1ccc(-n2cnnn2)c2cccnc12 | 2
O=C(/C=C/c1ccc2c(c1)OCO2)c1ccccn1 | -87
N#C[C@@H]1N[C@H](CO)[C@@H]1c1ccc(C#CC2CCCC2)cc1 | -10
COc1ccc(-c2ccc3n(c2=O)C[C@H]2[C@H](CO)[C@@H](C(=O)N4CCCCC4)[C@@H]3N2C)cc1 | 10[25 µM]
CCCNC(=O)[C@@H]1[C@@H](CO)[C@@H]2Cn3c(ccc(-c4cncnc4)c3=O)[C@H]1N2C(=O)Nc1ccccc1 | 5[25 µM]
C[C@H]1CN([C@@H](C)CO)C(=O)Cc2cc(NS(=O)(=O)c3cccs3)ccc2O[C@@H]1CN(C)Cc1ccc(Cl)c(Cl)c1 | 57*
CO[C@@H]1CN(C)C(=O)c2cc(NC(=O)c3ccc(Oc4ccccc4)cc3)ccc2OC[C@@H](C)NC[C@H]1C | 1[25 µM]
C[C@@H]1CN([C@@H](C)CO)C(=O)c2c(c3ccccc3n2C)-c2ccccc2CO[C@@H]1CN(C)C(=O)Nc1cccc(C(F)(F)F)c1 | 24[25 µM]
CCN1[C@@H]2Cn3c(ccc(-c4ccc(F)cc4)c3=O)[C@H]1[C@@H](C(=O)Nc1nccs1)[C@@H]2CO | -7[25 µM]
O=C(NCc1ccccn1)C1CCCN(S(=O)(=O)c2ccccc2)C1 (stereo unspecified) | 26*
C/C=C/c1ccc(C2[C@H]3CNC[C@@H]2N3C(=O)Nc2ccccc2Cl)cc1 (stereo partly specified) | -3[25 µM]
COc1ccc2c3c([nH]c2c1)[C@H](CO)N(Cc1cccc(F)c1)CC31CCN(C(C)=O)CC1 | 6[25 µM]
Cc1ccccc1N1CCN(S(=O)(=O)CC23CCC(C[C@@H]2NC(=O)[C@@H](N)CCS(C)(=O)=O)C3(C)C)CC1 (stereo partly specified) | 4[25 µM]
C[n+]1c2n(c3ccccc31)N=C(c1ccc(-c3ccccc3)cc1)CS2 | 70*
CC(=O)N(C)C[C@@H]1Oc2ccc(N(C)C)cc2C(=O)N(C)C[C@H]1C | -1
